# This is a sample that favours compounds with a hit; in the whole collection about 3.1% have one here.
# SUMO Mot1 rescue – yeast Mot1-301 growth rescue at high temperature, primary screen, SUMOylation pathway inhibitor project, S. cerevisiae, ATP luminescence, 38.5C; growth rescue, % at 18.8 µM; AID 2716, 2010; 320,000 tested, 1% active; S. cerevisiae Mot1-301 growth rescue; percent above DMSO median, 100 means doubled;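 active = every valid replicate shows activation above 250% relative to neutral control wells; inactive = the rest, any valid replicate at or below 250%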
# FAS TE block – FAS thioesterase domain inhibitors, primary screen, biochemical, fluorescence intensity, uHTS | Fatty acid synthase (Homo sapiens), P49327 | AID 602261, 2012 | 360,000 tested, 0.67% active | recombinant FAS-TE, OMFH fluorogenic substrate, fluorescence endpoint | inhibition, % at 15 µM;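 active = compounds whose normalised, plate-corrected inhibition of enzyme fluorescence in the single-dose primary screen is 50% or more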
# ATG4B inh – ATG4B protease inhibitors, primary screen, biochemical, fluorescence, uHTS | ATG4B cleavage of LC3-PLA2, NBD-HPC fluorescence, 1 h | Cysteine protease ATG4B (Homo sapiens), Q9Y4P1 | AID 504462, 2011 | 340,000 tested, 0.51% active | inhibition, % at 8.33 µM; in the data active = inhibition above about 40%
# NadD block – inhibitors of S. aureus NadD, primary screen, biochemical, colorimetric, uHTS; Nicotinate-nucleotide adenylyltransferase NadD (Staphylococcus aureus N315); purified NadD enzyme, colorimetric absorbance read-out; 360,000 tested, 0.78% active; AID 602399, 2012; inhibition, % at 20 µM; in the data active = inhibition above about 26%
# Calb FLC – C. albicans growth inhibition with fluconazole, primary screen, CaCi-2 strain, Alamar Blue fluorescence | C. albicans CaCi-2 (fluconazole-resistant clinical isolate) + fluconazole, 48 h | growth inhibition, % (test concentration not listed) | 300,000 tested, 0.57% active | AID 1979, 2009;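 active = growth inhibition above about 58% in most replicates, limit read from the data, passing the limit was not always enough; inconclusive = exactly half the replicates above a set limit; inactive = most replicates below a set limit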;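 note: all wells also contain fluconazole at 8 µg/ml as a sub-toxic cotreatment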
# Yeast Mot1 SUMO – growth restoration of Mot1-301 yeast on galactose, dose response, SUMO pathway inhibitor project, whole organism, S. cerevisiae, ATP luminescence, cherry-picked samples; shares compounds with SUMO Mot1 rescue; AID 493004, 2010; S. cerevisiae Mot1-301 galactose growth, 24 h; -100 = growth of slx-deleted rescue strain; growth activity, percent, % at 42 µM; 2,300 tested, under 10 active;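 active = Signal drops as the depositor expects, and the fitted half-maximal dose is no more than ten times the top valid tested dose; inconclusive = Poor fit, or a flat curve whose signal drops by 30% to 70%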;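 note: more negative values mean stronger growth rescue toward the control strain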
# Hits are given with their value; n = inactive; u = inconclusive; x = no result given; + = active, no number.
SMILES,SUMO Mot1 rescue,FAS TE block,ATG4B inh,NadD block,Calb FLC,Yeast Mot1 SUMO
O=C(O)CC(NC(=O)OCc1ccccc1)c1ccc(Br)cc1 (configuration not stated),584.8,n,n,n,n,n
O=C1N[C@@H](Cc2ccccc2)C(=O)N2[C@@H]3N(S(=O)(=O)c4ccccc4)c4ccccc4[C@]3(Br)C[C@@H]12,n,n,n,n,n,x
COc1ccc(C2CC3(CC(C)(C)NC(=S)N3)Oc3cc(O)cc(C)c32)cc1 (configuration not stated),978.5,n,n,n,n,n
O=C(c1cc2c(ccc3ccccc32)oc1=O)N1CCCC1,495.2,n,n,n,n,n
O=C(N/N=C/c1coc2ccccc2c1=O)c1cc(Br)c(O)c(Br)c1,n,n,n,n,n,x
O=C(CCNS(=O)(=O)c1cccc2nsnc12)NCCC1=CCCCC1,712,n,n,n,n,n
COc1ccc(Br)cc1CN(C)CC(O)COc1ccc(Br)cc1 (configuration not stated),n,n,n,n,n,x
Cc1nc(C)n(CC(=O)N2CCCC(C(=O)c3cccc4ccccc34)C2)n1 (configuration not stated),364.5,n,n,n,n,n
COc1ccc(N=C2SC(C(N)=O)CC(=O)N2CCc2ccc(OC)c(OC)c2)cc1 (configuration not stated),n,n,n,n,n,x
C=C(C)Cc1c(C)c(C#N)c2[nH]c3ccccc3n2c1=O,690,n,n,n,n,n
CCn1nc(C)cc1C(=O)NC1CCCc2c1cnn2-c1cc(F)cc(F)c1 (configuration not stated),n,n,n,n,n,x
CCOc1ccc(Cl)cc1CNc1nnnn1CC,463.6,n,n,n,n,n
Cc1ccc(-c2nnc(N(C)C(=O)C3CCCO3)s2)cn1 (configuration not stated),x,n,n,n,n,x
CCN(CC)C1CCN(C(=O)c2cc(COc3ccc(-n4cncn4)cc3)on2)C1 (configuration not stated),512,n,n,n,n,n
CCn1nc(C)c(CN2CCC(Oc3ccc(C(=O)N4CCCC4)cc3)CC2)c1C,n,n,n,n,n,x
CN(C)c1cccc(NC(=O)c2cccc3c(-c4ccc(F)c(F)c4)coc23)c1,x,n,x,n,x,x
COC(=O)CNC(=O)CSc1ccccn1,+,n,n,n,n,n
O=C(O)C1CCCCC1C(=O)Nc1ccc(S(=O)(=O)N2CCCC2)cc1 (configuration not stated),447.0,n,n,n,n,n
COCCOC(=O)C(C#N)c1nc2ccccc2nc1N1CCN(Cc2ccccc2)CC1 (configuration not stated),n,n,n,n,n,x
C=CCSc1ccccc1C(=O)Nc1ncn[nH]1,n,n,n,n,n,x
Fc1cccc(Cl)c1CSc1nnc(CN2CCOCC2)n1-c1ccccc1,551,n,n,n,n,n
CC1CCN(c2ccc([N+](=O)[O-])cc2C(=O)N2CCOCC2)CC1,n,n,n,n,x,x
CCOC(=O)COc1nc(-c2ccc(C)cc2)cc(-c2ccco2)c1C#N,400,n,n,n,n,n
CN(C(=O)C1CCCO1)c1nnc(-c2cnccn2)s1 (configuration not stated),519,n,n,n,n,n
CC1(C)CC(=O)C2=C(C1)OC(N)=C(C#N)C21C(=O)N(CN2CCOCC2)c2ccccc21 (configuration not stated),457,n,n,n,n,n
SMILES,SUMO Mot1 rescue,FAS TE block,ATG4B inh,NadD block,Calb FLC,Yeast Mot1 SUMO
CCN(CC)c1ccc(/C=N/NC(=O)OC(C)(C)C)cc1,568.1,n,n,n,n,n
Cn1c(NCc2ccco2)nc2c1c(=O)n(Cc1ccc(Cl)cc1)c(=O)n2C,+,n,n,n,n,n
CC(=O)c1ccc(N(CC(=O)NC2CCCC2)C(=O)c2csnn2)cc1,n,n,n,n,n,x
N#Cc1cccc(C(=O)Nc2ccc(S(=O)(=O)Nc3nccs3)cc2)c1,n,n,n,n,x,x
CCn1cc(C(=O)O)c(=O)c2cc(F)c(N3CCN(S(=O)(=O)c4ccc(NC(=O)OC)cc4)CC3)cc21,n,n,n,n,n,x
CCc1nnc(NC(=O)CN2CCN(S(C)(=O)=O)CC2)s1,n,n,n,n,n,x
O=C(CCSc1nnc(-c2ccncc2)o1)Nc1ccc(Cl)cc1,450.0,n,n,n,n,n
COc1ccc(NC(=O)CSc2ccccn2)cc1,n,n,n,n,x,x
CC(C)c1[nH]nc2c1C(c1cccc(OC(=O)N3CCOCC3)c1)C(C#N)=C(N)O2 (configuration not stated),n,n,n,n,n,x
COCCN(C(=O)c1csnn1)C(C(=O)NC1CCCCC1)c1ccccc1 (configuration not stated),441.1,n,n,n,n,n
O=C1NC2(CCCCO2)CO1 (configuration not stated),661,n,n,n,n,n
O=C(CSc1nc2ccccc2c(=O)n1CC1CCCO1)Nc1ccccc1Cl (configuration not stated),n,n,n,n,n,x
O=C(CNC(=O)c1ccc(C(F)(F)F)cc1)NC1CC1,n,n,n,n,x,x
O=C(NCCCN1CCN(c2ccccc2F)CC1)Nc1ccccc1[N+](=O)[O-],446.5,n,n,n,n,n
Cc1ccccc1-c1cc2nc(Oc3ccc4c(c3)OCO4)n(C)c(=O)c2s1,x,n,x,n,x,x
Cc1ccc(C(=O)Nc2ccc(S(=O)(=O)NCc3ccco3)cc2)cc1,n,n,n,n,n,x
CCN1C(=NCC(C)C)N[C@@H](c2cccc(C(F)(F)F)c2)C(C(=O)OC)=C1C,779,n,n,n,n,n
Cc1ccccc1S(=O)(=O)N1[C@@H](c2ccc(Cl)cc2)C(C(=O)O)=CC[C@H]1c1ccc(Cl)cc1,n,n,n,n,x,x
COc1ccc(C(=O)OCC(=O)c2ccc3c(c2)NC(=O)CO3)cc1S(=O)(=O)N1CCOCC1,n,n,n,n,x,x
COc1ccc(N(C(=O)c2ccncc2)S(=O)(=O)c2ccc(F)cc2)cc1,450.7,n,x,n,n,n
COC1=CC(=O)[C@@]2([C@@H]1O)[C@@H](Cl)C[C@]13C(OC)=C(OC)C(=O)C[C@]21CCN3C,n,n,n,n,x,x
CC1CCN(CCNC(=O)C2CCCN(S(=O)(=O)c3cccc4nsnc34)C2)CC1 (configuration not stated),454,n,n,n,n,n
Cc1cc(-c2ccc(C(C)C)c(S(=O)(=O)N3CC(=O)Nc4ccccc43)c2)on1,581,n,n,n,n,n
CCOc1ccccc1NC(=O)CSc1nc(N)c(C#N)cc1C#N,+,n,n,n,n,n
CC1=C(C(=O)N(C(C)C)C(C)C)CC(CC(=O)NCc2cccs2)C(=O)N1Cc1ccccc1 (configuration not stated),x,n,x,n,x,x
CS(=O)(=O)N1CCN(c2nc3ccccc3s2)CC1,n,n,n,n,n,x
CCC(=O)C(C#N)(c1ccc(OC)c(OC)c1)C(C)C (configuration not stated),n,n,n,n,x,x
